# Values joined by “and” are separate entries in the source; they are usually repeats but may differ in a detail not shown here. Equal values may be shown once. Active and inactive are the calls of the source. Where a call stands in place of a potency, no number is given. Calls follow the shape of the full dose curve.
# Target: Acetylcholinesterase (Homo sapiens) (UniProt P22303)
# Experiment: Acetylcholinesterase (AChE) small molecule antagonists: enzyme-based qHTS assay with human liver microsomes (AID 1347399); also: nearly all actives have a fitted effect of over 60% in size
# Details: Potency: qHTS inhibition; series mostly up to 115 µM
# Source text: National Center for Advancing Translational Sciences [NCATS]
# Division of Preclinical Innovation [DPI]
# U.S. Environmental Protection Agency [EPA]
# National Institutes of Environmental Health Sciences [NIEHS]
# National Toxicology Program [NTP]
# U.S. Food and Drug Administration [FDA]
# Acetylcholinesterase (AChE) is the primary cholinesterase in the body that hydrolyzes a key neurotransmitter, acetylcholine. Inhibition of AChE activity can lead to neurotoxicity. The known inhibitors include organophosphorous pesticides (OP), chemical warfare agents, drugs, and various phytochemicals. Some compounds like OP compounds may need metabolic activation to be active AChE inhibitors. The cytochrome P450 (CYP) superfamily in the human microsomes is responsible for the metabolism of various endogenous and exogenous compounds.
# An enzyme-based assay with the recombinant human AChE, human liver microsomes and Amplite Colormetric acetylcholinesterase assay kit (AAT Bioquest, Sunnyvale, CA) was used to evaluate compounds in the Tox21 10K library that need metabolic activation for AChE inhibition. The assay uses 5, 5-dithiobis-(2-nitrobenzoic acid) (DTNB) to quantify the thiocholine produced from the hydrolysis of acetylthiocholine by AChE.
# Tox21 Assay Protocol Summary:
# For the enzyme-based AChE assay with microsomes addition, a mixture of human AChE (50 mU/mL) and human liver microsomes (0.25 mg/mL, final concentration) in 3 uL/well was dispensed into black, clear-bottom 1536-well plates using a Multidrop Combi dispenser (Thermo Scientific, MA). Then, 23 nL of compound or DMSO (vehicle control) was transferred into the assay plates by a Pintool Station (Wako Automation, CA). Following compound addition, 1 uL of NADPH (0.25 mg/mL, final concentration) was transferred to the assay plate by a Flying Reagent Dispenser (Beckman Coulter, CA). The plates were incubated for 30 min at 37 C and 5% CO2, followed by the addition of 4 uL of colorimetric detection cocktail solution (DTNB, acetylthiocholine) into each well using a Flying Reagent Dispenser (Beckman Coulter, CA) and then 10 min incubation at room temperature.
# Potency is read from the fitted curve at half-maximal effect.
# Chain of Acetylcholinesterase (Homo sapiens) (P22303 whole entry, looked up): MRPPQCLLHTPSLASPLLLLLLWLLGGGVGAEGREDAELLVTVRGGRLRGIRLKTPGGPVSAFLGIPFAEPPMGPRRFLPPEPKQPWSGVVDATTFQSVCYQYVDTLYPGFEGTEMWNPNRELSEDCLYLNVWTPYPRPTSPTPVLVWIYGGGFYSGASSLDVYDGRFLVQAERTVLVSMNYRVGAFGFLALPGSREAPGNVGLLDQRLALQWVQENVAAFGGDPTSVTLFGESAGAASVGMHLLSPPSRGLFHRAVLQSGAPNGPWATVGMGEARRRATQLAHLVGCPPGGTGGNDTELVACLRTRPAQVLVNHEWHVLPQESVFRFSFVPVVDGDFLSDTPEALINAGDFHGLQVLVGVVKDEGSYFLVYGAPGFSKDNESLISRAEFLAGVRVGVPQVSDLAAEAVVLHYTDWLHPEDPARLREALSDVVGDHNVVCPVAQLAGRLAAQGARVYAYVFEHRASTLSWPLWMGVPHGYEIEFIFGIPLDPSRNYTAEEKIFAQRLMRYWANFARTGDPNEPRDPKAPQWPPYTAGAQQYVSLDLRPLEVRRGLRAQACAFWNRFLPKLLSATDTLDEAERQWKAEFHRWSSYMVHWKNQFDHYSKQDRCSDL
row,Structure (SMILES),Potency
1,CC(C)(C)c1ccccc1O,inactive
2,COC(=O)c1sccc1S(=O)(=O)NC(=O)Nc1nc(C)nc(OC)n1,inactive
3,CN(C)c1ccc(C(=O)c2ccc(N(C)C)cc2)cc1,inactive
4,C=CCc1ccc2c(c1)OCO2,inactive
5,c1ccc(P(c2ccccc2)c2ccccc2)cc1,inactive
6,Cc1cccc(N)c1N,inactive
7,CCC(C)c1ccc(O)cc1 (stereo not given),inactive
8,CCCCC(CC)COC(=O)Cl (stereo not given),inactive
9,Nc1ccc(-c2ccccc2)cc1,inactive
10,Nn1cnnc1,inactive
11,O=S(=O)(Oc1ccc(Cl)cc1)c1ccc(Cl)cc1,inactive
12,CCC(=O)O[C@H]1CC[C@H]2[C@@H]3CCC4=CC(=O)CC[C@]4(C)[C@H]3CC[C@]12C,inactive
13,CCN(CC)C(=O)/C(Cl)=C(\C)OP(=O)(OC)OC,inactive
14,CC1(C)C(C=C(Cl)Cl)C1C(=O)OC(C#N)c1cccc(Oc2ccccc2)c1 (stereo not given),inactive
15,OCC(O)CO,inactive
16,CCOc1cc(C=O)ccc1O,inactive
17,CCN(CC)C(=O)SCc1ccc(Cl)cc1,inactive
18,c1ccc(N=Nc2ccccc2)cc1,inactive
19,O=C1C=CC(=O)C=C1,inactive
20,CNC(=O)Oc1cccc2c1OC(C)(C)O2,10.4 µM (active) and 5.03 µM (active)

row,Structure (SMILES),Potency
1,Cc1ccc2c(c1N)C(=O)c1ccccc1C2=O,inactive
2,CCCCN(CC)c1c([N+](=O)[O-])cc(C(F)(F)F)cc1[N+](=O)[O-],inactive
3,Oc1cc(Cl)c(Cl)cc1Cl,inactive
4,CCN(CC)N=O,inactive
5,N#CCCCl,inactive
6,NC(=S)Nc1ccccc1,inactive
7,c1ccc(NNc2ccccc2)cc1,inactive
8,CCCCCCCCC(=O)NCc1ccc(O)c(OC)c1,inactive
9,COc1ccc(C=O)cc1,inactive
10,C[C@]12CCC(=O)C(O)=C1CC[C@@H]1[C@@H]2CC[C@]2(C)C(=O)CC[C@@H]12,inactive
11,C=CCc1ccc(OC)cc1,inactive
12,O=c1oc2ccccc2c(O)c1C(CC(O)c1ccc(-c2ccc(Br)cc2)cc1)c1ccccc1 (stereo not given),inactive
13,Oc1cc(Cl)ccc1Oc1ccc(Cl)cc1Cl,inactive
14,CCCCC(CC)COC(=O)c1ccc(C(=O)OCC(CC)CCCC)c(C(=O)OCC(CC)CCCC)c1 (stereo not given),inactive
15,CCC(C)(c1ccc(O)cc1)c1ccc(O)cc1,inactive
16,CNC(=O)N(C)c1nnc(C(C)(C)C)s1,inactive
17,O=C(O)C(F)(F)C(F)(F)C(F)(F)C(F)(F)C(F)(F)C(F)(F)C(F)(F)F,inactive
18,O=[N+]([O-])c1ccc(O)c([N+](=O)[O-])c1,inactive
19,Nc1ccc(Cl)cc1N,inactive
20,Clc1nc(Cl)nc(Cl)n1,inactive

# — PubChem BioAssay (Tox21)
